Assay in all cases: yeast three-hybrid, YBZ-1, SC-Leu-His + 0.5 mM 3-AT, 4 days
Conditions in all cases: tags: N-Gal4 AD-HA kept; label: inside an RPR1-promoter hybrid RNA with tandem MS2 sites; ssRNA

The target in one experiment is PUM1 PUF domain R4-PFV (Homo sapiens, UniProt Q14671 828-1176, N971P;H972F;Q975V). In a few lines:
(§1)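 Sequencing with Illumina followed PCR amplification of the repeat regions from transformants grown four days on SC-Leu (input) or SC-Leu-His + 0.5 mM 3-AT (selection). The transformants were strain YBZ-1 with a LexA–MS2 coat fusion and a HIS3 reporter, carrying Pumilio-1 PUF domain libraries and matching RNA elements. The interaction score is the log change in variant frequency from input to selection, computed in log2 with a pseudocount of 1 for absent variants.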

For a further experiment, the target named is PUM1 PUF domain R1-YMR (Homo sapiens, UniProt Q14671 828-1176, S863Y;R864M;Q867R). In a few lines:
as §1

The next experiment has as its target PUM1 PUF domain R7-RKL (Homo sapiens, UniProt Q14671 828-1176, S1079R;N1080K;E1083L). The method, boiled down: as §1
Another experiment has as its target PUM1 PUF domain R8-KHW (Homo sapiens, UniProt Q14671 828-1176, N1122K;Y1123H;Q1126W). The method, boiled down:
as §1

The next experiment concerns the target PUM1 PUF domain R3-SGE (Homo sapiens, UniProt Q14671 828-1176, C935S;R936G;Q939E). The method, boiled down:
as §1

A further experiment deals with PUM1 PUF domain R3-APA (Homo sapiens, UniProt Q14671 828-1176, C935A;R936P;Q939A). The method, boiled down: as §1
In a further experiment the target is PUM1 PUF domain R5-IYG (Homo sapiens, UniProt Q14671 828-1176, C1007I;R1008Y;Q1011G). In a few lines:
as §1

The target of a further experiment is PUM1 PUF domain R3-RRW (Homo sapiens, UniProt Q14671 828-1176, C935R;Q939W). In a few lines: as §1
A further experiment deals with PUM1 PUF domain R3-EFA (Homo sapiens, UniProt Q14671 828-1176, C935E;R936F;Q939A). The method, boiled down:
as §1

A further experiment concerns the target PUM1 PUF domain R3-TSR (Homo sapiens, UniProt Q14671 828-1176, C935T;R936S;Q939R). The method, boiled down: as §1

PUM1 PUF domain R1-YMR, sequence (Q14671 828-1176 S863Y/R864M/Q867R): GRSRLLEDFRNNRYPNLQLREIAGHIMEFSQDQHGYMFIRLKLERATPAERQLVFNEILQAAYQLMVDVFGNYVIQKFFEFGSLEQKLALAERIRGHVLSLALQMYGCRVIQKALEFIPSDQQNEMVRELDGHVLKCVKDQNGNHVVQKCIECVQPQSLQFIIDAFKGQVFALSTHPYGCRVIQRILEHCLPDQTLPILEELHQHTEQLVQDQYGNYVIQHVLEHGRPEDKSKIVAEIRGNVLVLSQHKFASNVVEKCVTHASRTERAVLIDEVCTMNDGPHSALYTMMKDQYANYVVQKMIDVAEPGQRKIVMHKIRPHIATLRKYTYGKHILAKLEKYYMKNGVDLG
PUM1 PUF domain R4-PFV, sequence (Q14671 828-1176 N971P/H972F/Q975V): as the sequence (Q14671 828-1176 S863Y/R864M/Q867R) above, with Y36S, M37R, R40Q, N144P, H145F, Q148V counted along it

Regarding “GGCUAGAACUAGUGGAUCCCCCGGCGCCCGGCGGCUCGAGCCCGGGUAAGUGUACAUAGUCUGCAUGCCGCCGGGCGCCAUGCCUGCAGGUCGACUCUAGAAAACAUG”, in the experiment with PUM1 PUF domain R4-PFV, the binding signal is 5.7 log2 enrichment (interaction score).
In the case of “GGCUAGAACUAGUGGAUCCCCCGGCGCCCGGCGGCUCGAGCCCGGGUAAGUGUAAAUUGUCUGCAUGCCGCCGGGCGCCAUGCCUGCAGGUCGACUCUAGAAAACAUG”, in the experiment with PUM1 PUF domain R1-YMR, the binding signal is 4.12 log2 enrichment (interaction score).
Consider “GGCUAGAACUAGUGGAUCCCCCGGCGCCCGGCGGCUCGAGCCCGGGUAAGUGUAAAUCGUCUGCAUGCCGCCGGGCGCCAUGCCUGCAGGUCGACUCUAGAAAACAUG”, for which the binding signal with PUM1 PUF domain R1-YMR was 6.92 log2 enrichment (interaction score).
For “GGCUAGAACUAGUGGAUCCCCCGGCGCCCGGCGGCUCGAGCCCGGGUAAGUUUAAAUAGUCUGCAUGCCGCCGGGCGCCAUGCCUGCAGGUCGACUCUAGAAAACAUG”, the binding signal with PUM1 PUF domain R7-RKL was 4.32 log2 enrichment (interaction score).
With “GGCUAGAACUAGUGGAUCCCCCGGCGCCCGGCGGCUCGAGCCCGGGUAAGCGUAAAUAGUCUGCAUGCCGCCGGGCGCCAUGCCUGCAGGUCGACUCUAGAAAACAUG”, the binding signal with PUM1 PUF domain R8-KHW was 5.39 log2 enrichment (interaction score).
Turning to “GGCUAGAACUAGUGGAUCCCCCGGCGCCCGGCGGCUCGAGCCCGGGUAAGUGUAAGUAGUCUGCAUGCCGCCGGGCGCCAUGCCUGCAGGUCGACUCUAGAAAACAUG”, the binding signal in the experiment with PUM1 PUF domain R3-SGE is 4.96 log2 enrichment (interaction score).
Turning to “GGCUAGAACUAGUGGAUCCCCCGGCGCCCGGCGGCUCGAGCCCGGGUAAGUGUAUAUAGUCUGCAUGCCGCCGGGCGCCAUGCCUGCAGGUCGACUCUAGAAAACAUG”, the binding signal with PUM1 PUF domain R4-PFV was 6.87 log2 enrichment (interaction score).
With “GGCUAGAACUAGUGGAUCCCCCGGCGCCCGGCGGCUCGAGCCCGGGUAAGUGUAAAUAGUCUGCAUGCCGCCGGGCGCCAUGCCUGCAGGUCGACUCUAGAAAACAUG”, the binding signal in the experiment with PUM1 PUF domain R8-KHW is 3.88 log2 enrichment (interaction score); with PUM1 PUF domain R4-PFV, 6.08 log2 enrichment (interaction score); in the experiment with PUM1 PUF domain R1-YMR, 2.85 log2 enrichment (interaction score); with PUM1 PUF domain R3-APA it was 2.14 log2 enrichment (interaction score); in the experiment with PUM1 PUF domain R5-IYG, 4.13 log2 enrichment (interaction score).
Take “GGCUAGAACUAGUGGAUCCCCCGGCGCCCGGCGGCUCGAGCCCGGGUAAGUGUAAUUAGUCUGCAUGCCGCCGGGCGCCAUGCCUGCAGGUCGACUCUAGAAAACAUG”: the binding signal with PUM1 PUF domain R3-RRW is 3.94 log2 enrichment (interaction score); with PUM1 PUF domain R3-EFA it was 3.24 log2 enrichment (interaction score); with PUM1 PUF domain R3-TSR, 2.25 log2 enrichment (interaction score).
Consider “GGCUAGAACUAGUGGAUCCCCCGGCGCCCGGCGGCUCGAGCCCGGGUAAGUCUAAAUAGUCUGCAUGCCGCCGGGCGCCAUGCCUGCAGGUCGACUCUAGAAAACAUG”, for which, in the experiment with PUM1 PUF domain R7-RKL, the binding signal is 3.94 log2 enrichment (interaction score).
